# Results: PubChem BioAssay (EPA / NIEHS)
# Records with an inconclusive call do not appear. The source made the active and inactive calls. How the source made its calls: active means hit-call score of the fitted dose curve at least 0.9, where 1 is the maximum; inconclusive means response in the unintended direction; inactive means score below 0.9.
# Target: human Vascular Endothelial Growth Factor Receptor 3 (VEGFR3), FLT4 (gene 2324) (UniProt P35916)
# Test: NVS_ENZ_hVEGFR3: NovaScreen (NVS) Enzymatic Assay for human Vascular Endothelial Growth Factor Receptor 3 (VEGFR3) (AID 2283229)
# Procedure, shortened: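 Cell-free recombinant VEGFR3 kinase reaction with fluorescent substrate, read 1 h after dosing by electrophoretic mobility shift separation of substrate and product. Single-concentration duplicate screen at 25 uM, then concentration-response up to 50 uM; loss of activity versus DMSO.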
row,SMILES,outcome
1,CCN(CC)C(=S)SSC(=S)N(CC)CC,inactive
2,O=C(NO)C1(NS(=O)(=O)c2ccc(Oc3ccc(F)cc3)cc2)CCOCC1,inactive
3,CCCCC(CC)C(=O)OCCOCCOCCOC(=O)C(CC)CCCC (stereo not drawn),inactive
4,CCCCCCCC/C=C\CCCCCCCC(=O)OC[C@@H](O)[C@H]1OC[C@H](O)[C@H]1O,inactive
5,O=c1[nH]cnc2c1ncn2[C@H]1CC[C@@H](CO)O1,inactive
6,OCCOCCOCCO,inactive
7,CC[C@H](C)C(=O)O[C@H]1C[C@H](O)C=C2C=C[C@H](C)[C@H](CC[C@@H](O)C[C@@H](O)CC(=O)O)[C@H]21,inactive
8,CCCC(CCC)C(=O)O,inactive
9,Cc1ncc([C@@H](CCCCCCc2ccc3c(n2)NCCC3)CC(=O)O)cn1,inactive

# Target: human Vascular Endothelial Growth Factor Receptor 2 (VEGFR2), KDR (gene 3791) (UniProt P35968)
# Test: NVS_ENZ_hVEGFR2: NovaScreen (NVS) Enzymatic Assay for human Vascular Endothelial Growth Factor Receptor 2 (VEGFR2) (AID 2283230)
# Procedure, shortened: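 Cell-free recombinant VEGFR2 kinase, fluorescent substrate with electrophoretic mobility-shift separation; read 1 h after dosing. Screened at 25 uM in duplicate, hits to concentration-response up to 50 uM; loss-of-signal versus DMSO.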
# Sequence of human Vascular Endothelial Growth Factor Receptor 2 (VEGFR2), KDR (gene 3791) (P35968 whole entry, looked up): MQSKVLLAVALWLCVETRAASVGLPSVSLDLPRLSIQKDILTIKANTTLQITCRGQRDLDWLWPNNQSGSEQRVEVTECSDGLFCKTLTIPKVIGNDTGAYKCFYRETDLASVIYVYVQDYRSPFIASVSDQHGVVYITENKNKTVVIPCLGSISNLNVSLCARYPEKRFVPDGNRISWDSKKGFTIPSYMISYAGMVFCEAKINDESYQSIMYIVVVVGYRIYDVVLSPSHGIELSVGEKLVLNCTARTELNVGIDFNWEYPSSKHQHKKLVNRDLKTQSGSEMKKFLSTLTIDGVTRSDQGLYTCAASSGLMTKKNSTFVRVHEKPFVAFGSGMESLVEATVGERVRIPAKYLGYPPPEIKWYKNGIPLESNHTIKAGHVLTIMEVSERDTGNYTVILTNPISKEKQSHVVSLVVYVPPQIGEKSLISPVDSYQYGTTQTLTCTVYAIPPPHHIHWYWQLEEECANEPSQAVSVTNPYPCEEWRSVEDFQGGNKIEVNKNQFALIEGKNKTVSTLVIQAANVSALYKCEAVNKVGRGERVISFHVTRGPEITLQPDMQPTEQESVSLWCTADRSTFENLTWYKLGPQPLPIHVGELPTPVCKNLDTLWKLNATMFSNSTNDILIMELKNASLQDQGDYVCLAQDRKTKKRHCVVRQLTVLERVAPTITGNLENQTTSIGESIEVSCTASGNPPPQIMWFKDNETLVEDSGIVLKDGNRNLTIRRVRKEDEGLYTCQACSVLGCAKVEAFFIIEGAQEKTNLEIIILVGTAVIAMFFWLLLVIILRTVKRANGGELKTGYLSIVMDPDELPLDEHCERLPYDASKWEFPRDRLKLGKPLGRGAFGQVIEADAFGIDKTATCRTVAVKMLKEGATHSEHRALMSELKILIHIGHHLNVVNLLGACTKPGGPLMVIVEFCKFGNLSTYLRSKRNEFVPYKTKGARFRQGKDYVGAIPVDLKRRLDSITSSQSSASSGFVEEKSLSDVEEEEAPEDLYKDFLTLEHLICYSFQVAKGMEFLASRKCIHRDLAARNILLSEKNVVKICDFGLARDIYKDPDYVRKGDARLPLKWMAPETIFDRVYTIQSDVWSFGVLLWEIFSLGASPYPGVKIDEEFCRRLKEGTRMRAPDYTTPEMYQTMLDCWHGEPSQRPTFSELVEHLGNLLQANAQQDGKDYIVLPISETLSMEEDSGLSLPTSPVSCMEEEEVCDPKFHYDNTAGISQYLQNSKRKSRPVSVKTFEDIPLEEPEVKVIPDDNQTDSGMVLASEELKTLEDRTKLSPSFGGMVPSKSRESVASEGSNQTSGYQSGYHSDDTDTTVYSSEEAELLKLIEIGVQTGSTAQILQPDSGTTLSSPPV
SMILES,outcome,AC50
CCN(CC)C(=S)SSC(=S)N(CC)CC,inactive,
OCCNCCO,inactive,
CCCCCCCC/C=C\CCCCCCCC(=O)OC[C@@H](O)[C@H]1OC[C@H](O)[C@H]1O,,40.7 µM (active)
Cc1ccc(S(=O)(=O)NC(=O)NN2CCCCCC2)cc1,inactive,
CC[C@H](C)C(=O)O[C@H]1C[C@H](O)C=C2C=C[C@H](C)[C@H](CC[C@@H](O)C[C@@H](O)CC(=O)O)[C@H]21,inactive,
CCCCCCCCCCCCCCO,inactive,
Cc1nc(-c2ccccn2)ncc1C(=O)Nn1cc(C)c2cc(F)ccc21,inactive,
C=CCc1cc(S(=O)(=O)c2ccc(O)c(CC=C)c2)ccc1O,,21.2 µM (active)
Cc1ncc([C@@H](CCCCCCc2ccc3c(n2)NCCC3)CC(=O)O)cn1,inactive,

# Target: sheep Cyclooxygenase-2 (Cox2), PTGS2 (gene 443460) (UniProt P79208)
# Test: NVS_ENZ_oCOX2: NovaScreen (NVS) Enzymatic Assay for sheep Cyclooxygenase-2 (Cox2) (AID 2283231)
# Procedure, shortened: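 Enzyme extracted from ovine placenta tested cell-free; activity read colorimetrically by absorbance 0.66 hour after dosing. Primary screen in duplicate at 25 uM; hits rerun as concentration series to 50 uM, loss of signal versus DMSO baseline.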
# Sequence of sheep Cyclooxygenase-2 (Cox2), PTGS2 (gene 443460) (P79208 whole entry, looked up): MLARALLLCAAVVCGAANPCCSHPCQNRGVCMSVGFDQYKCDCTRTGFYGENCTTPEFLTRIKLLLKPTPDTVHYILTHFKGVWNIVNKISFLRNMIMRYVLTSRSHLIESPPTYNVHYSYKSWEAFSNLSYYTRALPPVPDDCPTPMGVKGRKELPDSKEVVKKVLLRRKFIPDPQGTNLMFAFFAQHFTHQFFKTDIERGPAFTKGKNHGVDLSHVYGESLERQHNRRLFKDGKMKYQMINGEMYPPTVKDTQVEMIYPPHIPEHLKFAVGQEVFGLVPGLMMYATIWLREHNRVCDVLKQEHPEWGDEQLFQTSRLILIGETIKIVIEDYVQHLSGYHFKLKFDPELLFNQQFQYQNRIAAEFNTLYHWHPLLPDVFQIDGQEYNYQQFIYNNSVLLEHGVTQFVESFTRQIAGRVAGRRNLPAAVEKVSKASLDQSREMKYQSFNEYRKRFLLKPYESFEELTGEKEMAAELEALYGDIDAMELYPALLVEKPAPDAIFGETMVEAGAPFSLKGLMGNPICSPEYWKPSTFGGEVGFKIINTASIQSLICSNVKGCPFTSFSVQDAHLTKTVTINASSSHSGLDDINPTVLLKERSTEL
SMILES,outcome,AC50
CCn1nc(C)c2c1C(=O)NCC(c1ccc(O)cc1)=N2,inactive,
OC[C@H]1O[C@@H]2O[C@H]3[C@H](O)[C@@H](O)[C@@H](O[C@H]4[C@H](O)[C@@H](O)[C@@H](O[C@H]5[C@H](O)[C@@H](O)[C@@H](O[C@H]6[C@H](O)[C@@H](O)[C@@H](O[C@H]7[C@H](O)[C@@H](O)[C@@H](O[C@H]1[C@H](O)[C@H]2O)O[C@@H]7CO)O[C@@H]6CO)O[C@@H]5CO)O[C@@H]4CO)O[C@@H]3CO,,3.51 µM (active)
COc1cc(C(C)C)c2c(c1)S(=O)(=O)N(COc1cc(=O)n3cccc(OCCN4CCCCC4)c3n1)C2=O,inactive,
OCc1ccccc1,,12.3 µM (active)
CC[C@H](C)C(=O)O[C@H]1C[C@H](O)C=C2C=C[C@H](C)[C@H](CC[C@@H](O)C[C@@H](O)CC(=O)O)[C@H]21,,4.48 µM (active)
Cc1ncc([C@@H](CCCCCCc2ccc3c(n2)NCCC3)CC(=O)O)cn1,,29 µM (active)

# Target: rat Constitutive Nitric Oxide Synthase (CNOS), Nos1 (gene 24598) (UniProt P29476)
# Test: NVS_ENZ_rCNOS: NovaScreen (NVS) Enzymatic Assay for rat Constitutive Nitric Oxide Synthase (CNOS) (AID 2283236)
# Experimental: NVS_ENZ_rCNOS is a biochemical, single-readout assay that uses extracted gene-proteins from Rat brain membranes in a tissue-based cell-free assay. Measurements were taken 1 hour after chemical dosing in a 96-well plate.NVS_ENZ_rCNOS is one of one assay component(s) measured or calculated from the NVS_ENZ_rCNOS assay. It is designed to make measurements of enzyme activity, a form of enzyme reporter, as detected with scintillation counting signals by Filter-based radiodetection technology.Data from the assay component NVS_ENZ_rCNOS was analyzed into 1 assay endpoint. This assay endpoint, NVS_ENZ_rCNOS, was analyzed in the positive analysis fitting direction relative to DMSO as the negative control and baseline of activity. Using a type of enzyme reporter, loss-of-signal activity can be used to understand changes in the enzymatic activity as they relate to the gene Nos1. Furthermore, this assay endpoint can be referred to as a primary readout, because this assay has produced multiple assay endpoints where this one serves a enzymatic activity function. To generalize the intended target to other relatable targets, this assay endpoint is annotated to the oxidoreductase intended target family, where the subfamily is nitric oxide synthase.
# (§1) Binding assays used specific radioligands (tritiated, iodinated) with non-radioactive competitive displacement ligands in agonist or antagonist protocols (as indicated) and various reference compounds and inhibitors to titrate specific binding to receptors and transporters. Most enzyme assays (CYPs, kinases, phosphatases, proteases, HDACs) used recombinant protein and specific substrates (fluorescence mostly, some colorimetric and radioactive) and inhibitors, followed by a biochemical separation of substrate and product. All assays for the biochemical HTS were initially run in duplicate at a single concentration (10 uM for CYP450 assays and 25 uM for all others). Assay-chemical combinations meeting a pre-defined threshold (e.g., 30% inhibition and other criteria defined below) were then run in singleton concentration-response format with maximum concentration of 20 uM for CYPs and 50 uM for all others. Each assay was run with positive and negative controls, and concurrent controls on every plate. The follow-up (secondary) screen tested active chemical-pairs in concentration series, as well as a few additional assays not tested in the primary screen, some selected negative inactives, and several cases re-run in the concentration series for confirmatory purposes.
# Sequence of rat Constitutive Nitric Oxide Synthase (CNOS), Nos1 (gene 24598) (P29476 whole entry, looked up): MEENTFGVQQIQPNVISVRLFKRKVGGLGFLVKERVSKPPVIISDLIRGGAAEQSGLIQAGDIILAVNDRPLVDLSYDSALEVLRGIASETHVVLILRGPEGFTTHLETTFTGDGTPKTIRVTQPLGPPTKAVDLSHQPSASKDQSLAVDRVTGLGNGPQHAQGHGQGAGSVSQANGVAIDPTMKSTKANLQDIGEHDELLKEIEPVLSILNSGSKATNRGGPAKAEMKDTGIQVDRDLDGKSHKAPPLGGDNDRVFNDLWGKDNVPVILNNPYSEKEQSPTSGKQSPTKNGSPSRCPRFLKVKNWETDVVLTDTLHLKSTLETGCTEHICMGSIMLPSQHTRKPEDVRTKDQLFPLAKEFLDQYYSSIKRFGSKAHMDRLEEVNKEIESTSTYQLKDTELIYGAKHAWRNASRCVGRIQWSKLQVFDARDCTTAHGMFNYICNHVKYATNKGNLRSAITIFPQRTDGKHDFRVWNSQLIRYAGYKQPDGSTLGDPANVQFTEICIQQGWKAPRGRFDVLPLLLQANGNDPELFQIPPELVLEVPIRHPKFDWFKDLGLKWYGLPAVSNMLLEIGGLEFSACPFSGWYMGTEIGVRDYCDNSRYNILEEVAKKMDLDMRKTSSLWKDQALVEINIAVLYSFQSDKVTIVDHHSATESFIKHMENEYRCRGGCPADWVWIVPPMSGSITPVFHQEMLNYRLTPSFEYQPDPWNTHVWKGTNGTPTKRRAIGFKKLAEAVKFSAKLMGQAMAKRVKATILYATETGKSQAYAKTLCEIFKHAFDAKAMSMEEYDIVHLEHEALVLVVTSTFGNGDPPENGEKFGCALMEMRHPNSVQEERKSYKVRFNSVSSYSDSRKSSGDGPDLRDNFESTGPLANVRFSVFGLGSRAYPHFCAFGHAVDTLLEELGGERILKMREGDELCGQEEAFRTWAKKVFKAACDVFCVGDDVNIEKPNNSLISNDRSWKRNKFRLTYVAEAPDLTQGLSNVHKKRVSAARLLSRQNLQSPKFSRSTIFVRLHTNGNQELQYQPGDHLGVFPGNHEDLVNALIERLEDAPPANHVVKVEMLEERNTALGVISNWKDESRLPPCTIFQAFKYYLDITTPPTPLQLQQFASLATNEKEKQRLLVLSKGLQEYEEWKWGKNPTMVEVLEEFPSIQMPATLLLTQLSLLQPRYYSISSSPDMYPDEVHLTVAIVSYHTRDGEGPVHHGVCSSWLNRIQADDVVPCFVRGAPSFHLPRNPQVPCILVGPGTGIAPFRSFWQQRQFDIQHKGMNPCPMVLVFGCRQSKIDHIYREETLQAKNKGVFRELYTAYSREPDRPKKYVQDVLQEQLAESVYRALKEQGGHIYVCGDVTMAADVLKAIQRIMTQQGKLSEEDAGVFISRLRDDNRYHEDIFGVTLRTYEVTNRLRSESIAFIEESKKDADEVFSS
SMILES,AC50,outcome
CCCCC(CC)C(=O)OCCOCCOCCOC(=O)C(CC)CCCC (stereo not drawn),5.94 µM (active),
O=C(O)c1cccc(C[C@@H]2COc3ccc(OCc4nc5cc(F)ccc5s4)cc3[C@@H]2O)c1,,inactive
O=S(=O)(O)c1ccc(N=Nc2c(O)ccc3cc(S(=O)(=O)O)ccc23)cc1,25 µM (active),
O=C1CN(N=Cc2ccc([N+](=O)[O-])o2)C(=O)N1,,inactive
CCCCCCCCN(C)C,,inactive
CCCCCCCCCCCCCCO,11.7 µM (active),

# Target: sheep Cyclooxygenase-1 (Cox1), PTGS1 (gene 443551) (UniProt P05979)
# Test: NVS_ENZ_oCOX1: NovaScreen (NVS) Enzymatic Assay for sheep Cyclooxygenase-1 (Cox1) (AID 2283239);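 further: actives reduce cyclooxygenase activity so potencies are for inhibitors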
# Experimental: NVS_ENZ_oCOX1 is a biochemical, single-readout assay that uses extracted gene-proteins from Ovine seminal vesicles in a tissue-based cell-free assay. Measurements were taken 0.66 hour after chemical dosing in a 96-well plate.NVS_ENZ_oCOX1 is one of one assay component(s) measured or calculated from the NVS_ENZ_oCOX1 assay. It is designed to make measurements of enzyme activity, a form of enzyme reporter, as detected with absorbance signals by Colorimetric technology.Data from the assay component NVS_ENZ_oCOX1 was analyzed into 1 assay endpoint. This assay endpoint, NVS_ENZ_oCOX1, was analyzed in the positive analysis fitting direction relative to DMSO as the negative control and baseline of activity. Using a type of enzyme reporter, loss-of-signal activity can be used to understand changes in the enzymatic activity as they relate to the gene PTGS1. Furthermore, this assay endpoint can be referred to as a primary readout, because this assay has produced multiple assay endpoints where this one serves a enzymatic activity function. To generalize the intended target to other relatable targets, this assay endpoint is annotated to the oxidoreductase intended target family, where the subfamily is cyclooxygenase.
# as §1, with “Assay-chemical combinations meeting a pre-defined threshold (e.g., 30% inhibition and other criteria defined below) were then run in singleton concentration-response format with maximum concentration of 20 uM for CYPs and 50 uM for all others.” left out
# Sequence of sheep Cyclooxygenase-1 (Cox1), PTGS1 (gene 443551) (P05979 whole entry, looked up): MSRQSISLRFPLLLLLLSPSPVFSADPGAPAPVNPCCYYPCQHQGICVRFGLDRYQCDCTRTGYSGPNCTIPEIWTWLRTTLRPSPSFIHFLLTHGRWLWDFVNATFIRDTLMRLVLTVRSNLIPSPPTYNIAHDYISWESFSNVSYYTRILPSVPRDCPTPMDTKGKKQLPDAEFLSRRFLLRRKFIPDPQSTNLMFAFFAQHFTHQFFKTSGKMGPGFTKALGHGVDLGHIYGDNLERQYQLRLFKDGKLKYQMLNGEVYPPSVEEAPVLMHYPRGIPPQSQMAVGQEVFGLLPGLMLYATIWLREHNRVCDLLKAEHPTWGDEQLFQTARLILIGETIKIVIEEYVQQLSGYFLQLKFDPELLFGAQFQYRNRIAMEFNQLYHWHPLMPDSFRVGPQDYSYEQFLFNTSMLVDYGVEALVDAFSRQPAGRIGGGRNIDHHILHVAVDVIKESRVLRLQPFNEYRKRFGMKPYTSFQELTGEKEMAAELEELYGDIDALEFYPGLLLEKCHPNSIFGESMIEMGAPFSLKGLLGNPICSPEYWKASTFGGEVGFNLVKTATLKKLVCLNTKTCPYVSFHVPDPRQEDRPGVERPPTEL
SMILES,outcome,AC50
O=C1CN(N=Cc2ccc([N+](=O)[O-])o2)C(=O)N1,inactive,
CC[C@H](C)C(=O)O[C@H]1C[C@H](O)C=C2C=C[C@H](C)[C@H](CC[C@@H](O)C[C@@H](O)CC(=O)O)[C@H]21,inactive,
O=C(O)c1cccc(C(=O)O)c1,inactive,
O=C(N[C@H](CO)[C@H](O)c1ccc([N+](=O)[O-])cc1)C(Cl)Cl,inactive,
OCc1c[nH]c2ccccc12,,25 µM (active)
Cc1nc(-c2ccccn2)ncc1C(=O)Nn1cc(C)c2cc(F)ccc21,inactive,
C=CCc1cc(S(=O)(=O)c2ccc(O)c(CC=C)c2)ccc1O,,1.07 µM (active)

# Target: Adenosine receptor A1 (Bos taurus) (UniProt P28190)
# Test: NVS_GPCR_bAdoR_NonSelective: NovaScreen (NVS) G Protein-Coupled Receptor Assay for bovine Adenosine Receptor (AdoR), Non-selective Binding (AID 2283244)
# Experimental: NVS_GPCR_bAdoR_NonSelective is a biochemical, single-readout assay that uses extracted gene-proteins from Bovine striatal membranes in a tissue-based cell-free assay. Measurements were taken 1 hour after chemical dosing in a 96-well plate.NVS_GPCR_bAdoR_NonSelective is one of one assay component(s) measured or calculated from the NVS_GPCR_bAdoR_NonSelective assay. It is designed to make measurements of radioligand binding, a form of binding reporter, as detected with scintillation counting signals by Filter-based radiodetection technology.Data from the assay component NVS_GPCR_bAdoR_NonSelective was analyzed into 1 assay endpoint. This assay endpoint, NVS_GPCR_bAdoR_NonSelective, was analyzed in the positive analysis fitting direction relative to DMSO as the negative control and baseline of activity. Using a type of binding reporter, loss-of-signal activity can be used to understand changes in the binding as they relate to the gene ADORA1. Furthermore, this assay endpoint can be referred to as a primary readout, because the performed assay has only produced 1 assay endpoint. To generalize the intended target to other relatable targets, this assay endpoint is annotated to the gpcr intended target family, where the subfamily is rhodopsin-like receptor.
# Binding assays used specific radioligands (tritiated, iodinated) with non-radioactive competitive displacement ligands in agonist or antagonist protocols (as indicated) and various reference compounds and inhibitors to titrate specific binding to receptors and transporters. Most enzyme assays (CYPs, kinases, phosphatases, proteases, HDACs) used recombinant protein and specific substrates (fluorescence mostly, some colorimetric and radioactive) and inhibitors, followed by a biochemical separation of substrate and product. All assays for the biochemical HTS were initially run in duplicate at a single concentration (10 uM for CYP450 assays and 25 uM for all others). […]
# Sequence of Adenosine receptor A1 (Bos taurus) (P28190 whole entry, looked up): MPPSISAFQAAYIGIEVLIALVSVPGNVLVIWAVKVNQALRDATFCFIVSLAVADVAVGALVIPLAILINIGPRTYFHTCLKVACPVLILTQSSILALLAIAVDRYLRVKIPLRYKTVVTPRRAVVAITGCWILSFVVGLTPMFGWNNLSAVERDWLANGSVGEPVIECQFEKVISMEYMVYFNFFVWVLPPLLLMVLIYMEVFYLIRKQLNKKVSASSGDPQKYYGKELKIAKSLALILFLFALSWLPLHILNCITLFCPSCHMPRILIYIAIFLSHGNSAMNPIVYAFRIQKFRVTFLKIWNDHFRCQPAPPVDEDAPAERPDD
SMILES,outcome,AC50
CCN(CC)C(=S)SSC(=S)N(CC)CC,inactive,
CCCOc1ccc(S(=O)(=O)N2CCN(CC)CC2)cc1-c1nc2c(CC)n(Cc3ccccn3)nc2c(=O)[nH]1,inactive,
C=CCc1cc(S(=O)(=O)c2ccc(O)c(CC=C)c2)ccc1O,,16.7 µM (active)

# Test system: not listed separately
# Test: NVS_GPCR_bNPY_NonSelective: NovaScreen (NVS) G Protein-Coupled Receptor Assay for bovine Neuropeptide Y (NPY) Receptor, Non-selective Binding (AID 2283245)
# Procedure, shortened: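 Bovine hippocampal membranes incubated 1 hour with radioligand and test chemical. Bound ligand measured by filter-based scintillation counting. Single-concentration screen at 25 uM in duplicate, then concentration-response up to 50 uM.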
row,SMILES,outcome
1,CC(C)C(=O)Nc1ccc([N+](=O)[O-])c(C(F)(F)F)c1,inactive
2,COc1cc(C(C)C)c2c(c1)S(=O)(=O)N(COc1cc(=O)n3cccc(OCCN4CCCCC4)c3n1)C2=O,inactive
3,CCCC(CCC)C(=O)O,inactive
